# PubChem BioAssay AID588501 (NMMLSC, 2011)
# Out of some 360,000 compounds screened, about 420 (0.12%) were called active. Rule as the data show it: active = inhibition above about 30%; inconclusive = no clear call, values can overlap the other calls; inactive = below that. This excerpt belongs to a sample that is enriched for actives.
# Target: Lethal factor (Bacillus anthracis) (UniProt P15917)
# Assay: Bacillus anthracis LF protease inhibitors, primary screen, biochemical, multiplex microsphere, MLPCN library (AID 588501); also: plate controls were buffer without enzyme for full effect and enzyme alone for no effect
# Details: multiplex microsphere protease cleavage assay, at 10 µM, active compounds read high
# Chain of Lethal factor (Bacillus anthracis) (P15917 whole entry, looked up): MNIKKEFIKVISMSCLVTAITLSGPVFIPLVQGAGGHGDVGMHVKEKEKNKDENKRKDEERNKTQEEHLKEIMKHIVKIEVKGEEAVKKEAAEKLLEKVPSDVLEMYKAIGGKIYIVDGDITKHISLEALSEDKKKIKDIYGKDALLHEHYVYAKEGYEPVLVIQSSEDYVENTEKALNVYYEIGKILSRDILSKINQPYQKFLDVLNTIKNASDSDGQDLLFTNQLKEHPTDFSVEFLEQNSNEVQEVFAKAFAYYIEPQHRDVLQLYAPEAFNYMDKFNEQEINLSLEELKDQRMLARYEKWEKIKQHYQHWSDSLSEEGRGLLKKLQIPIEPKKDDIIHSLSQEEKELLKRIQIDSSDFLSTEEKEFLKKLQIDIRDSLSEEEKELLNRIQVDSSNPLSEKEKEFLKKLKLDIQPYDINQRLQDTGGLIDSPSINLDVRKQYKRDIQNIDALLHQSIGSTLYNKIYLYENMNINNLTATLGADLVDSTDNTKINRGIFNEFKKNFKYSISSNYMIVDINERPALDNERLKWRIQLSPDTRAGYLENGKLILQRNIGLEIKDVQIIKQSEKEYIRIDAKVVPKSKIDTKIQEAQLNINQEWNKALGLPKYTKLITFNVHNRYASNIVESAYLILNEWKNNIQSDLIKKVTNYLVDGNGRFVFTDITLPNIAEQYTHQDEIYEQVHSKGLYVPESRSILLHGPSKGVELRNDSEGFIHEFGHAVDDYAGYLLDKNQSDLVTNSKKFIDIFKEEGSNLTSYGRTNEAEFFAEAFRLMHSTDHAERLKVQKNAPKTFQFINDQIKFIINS
row,SMILES,inhibition
1,COCc1cc(=O)[nH]c(-c2ccc(C(F)(F)F)cc2)n1,13.9% (inactive)
2,Cc1onc(-c2ccccc2Cl)c1C(=O)N(Cc1ccc(N(C)C)cc1)C(C)C,8.3% (inactive)
3,C#CCNC(=O)[C@H](Cc1ccc(C(=O)c2ccccc2)cc1)NC(=O)OC(C)(C)C,-1% (inactive)
4,COc1ccc(C(=O)Nc2nc(-c3ccc(OC)cc3)c(-c3ccc([N+](=O)[O-])cc3)s2)cc1,30.1% (active)
5,Cc1ccc(NC(=O)CSCC(=O)N2CCOCC2)cc1,-4.8% (inactive)
6,Cc1cc(S(=O)(=O)NC2CCCC2)ccc1-n1cnnn1,35.6% (active)
7,O=C(CN1CCOCC1)Nc1c(Cl)cc(Cl)cc1Cl,3.3% (inactive)
8,Cc1ccc(C(=O)O)cc1-c1ccc(/C=C2\SC(=O)N(CC(=O)Nc3ccc4c(c3)OCO4)C2=O)o1,-2.8% (inactive)
9,C=C1C(=O)[C@]23C[C@H]1CCC2[C@@]1(C)C(C[C@@H]3O)[C@](C)(C(=O)O)CC[C@@H]1O (some centres not stated),6% (inactive)
10,Cc1ccc(NS(=O)(=O)c2ccc(-c3coc(C)n3)cc2)c(C)c1,-2% (inactive)
11,COc1cc2c(cc1OC)C(C)N(S(=O)(=O)c1cnc(Cl)c(Cl)c1)CC2 (configuration not stated),3.2% (inactive)
12,CC1(C(=O)NS(=O)(=O)Cc2cccc(Cl)c2)CCN1C(=O)Cc1ccc(Cl)cc1Cl (configuration not stated),-5.7% (inactive)
13,CCn1c(SCC(=O)Nc2ccc(C)cc2)nc2nc3c(cc2c1=O)CCCC3,-5.9% (inactive)
14,CCc1nn(CCCC(=O)Nc2ccc(C)c(C)c2)c(=O)c2cc3occc3n12,-0.7% (inactive)
15,COc1cc2c(cc1OC)C(/C=C/c1ccco1)=NCC2,-4.6% (inactive)
16,OC(c1ccc(Cl)cc1)C(CN1CCOCC1)c1ccccc1 (configuration not stated),40.7% (active)
17,O=S(=O)(c1cccc(S(=O)(=O)N2CCC(n3nnc4ccccc43)CC2)c1)N1CCCCC1,4.7% (inactive)
18,O=C1NC[C@H](CCCCN2C[C@H](Cc3ccc(O)cc3)N(CCc3ccccc3)C(=O)C2=O)N(CCc2ccccc2)C1=O,-11.9% (inactive)
19,CCCCN1CC(COc2ccccc2)Oc2cccc(F)c2S1(=O)=O (configuration not stated),-2.2% (inactive)

row,SMILES,inhibition
1,Cc1ccc2cc(CCNC(=O)c3c(-c4ccccc4Cl)noc3C)c(=O)[nH]c2c1,-10.3% (inactive)
2,CCCCC(=O)Nc1ccc2c(c1)C(=O)NC2=O,-3.5% (inactive)
3,CN(C)c1ccc(/C=C2\CC3C4CC=C5CC(O)CCC5(C)C4CCC3(C)C2=O)cc1 (configuration not stated),3.3% (inactive)
4,CCCC(NC(=O)c1ccccc1)c1nc2ccccc2n1Cc1ccc(C(=O)OC)o1 (configuration not stated),-3.6% (inactive)
5,CCOC(=O)C1CCCN(S(=O)(=O)c2ccc(-n3cnnn3)c(C)c2)C1 (configuration not stated),2.9% (inactive)
6,COc1cc(/C=C2\SC(=S)N(Nc3ncc(C(F)(F)F)cc3Cl)C2=O)cc(OC)c1OC,61.6% (active)
7,COc1cc(OC)cc(-c2c(-c3cccs3)c3cc(-c4ccc(OC)cc4F)ccc3n2C)c1,-3.2% (inactive)
8,COc1ccccc1N(CC(=O)Nc1c(C)n(C)n(-c2ccccc2)c1=O)S(=O)(=O)c1ccccc1,-3.9% (inactive)
9,CS(=O)(=O)N(CC(=O)N1CCOCC1)c1cccc(Cl)c1Cl,-5.7% (inactive)
10,Cc1cccc(N2CCN(C(=O)CCS(=O)(=O)c3ccc4c(c3)NC(=O)C(C)S4)CC2)c1C (configuration not stated),-3% (inactive)
11,CCN(CC(=O)Nc1ccccc1C(F)(F)F)C(=O)CSCc1c(C)noc1C,2.2% (inactive)
12,COc1ccc(Br)cc1CN(C)CC(=O)Nc1cc(Cl)cc(Cl)c1,-3.4% (inactive)
13,COC(=O)C[n+]1cccc2ccccc21,29.8% (active)
14,Cc1cc(C)c(NC(=O)CN2CCCCCC2)c(C)c1,-3.3% (inactive)
15,O=C(CNC(=O)c1ccccc1F)c1ccc(Br)cc1,0.4% (inactive)
16,CNC(=O)c1c(NC(NC(=O)c2ccco2)C(=O)c2ccc(Cl)cc2)sc2c1CCCC2 (configuration not stated),-4.6% (inactive)
17,CCOC(=O)C1CCCN(C(=O)c2ccc(N(C)C)cc2)CC1 (configuration not stated),-1.5% (inactive)
18,COc1ccccc1NC(=S)N1CCC(NC(=O)C23CC4CC(CC(C4)C2)C3)CC1,-7.9% (inactive)
19,COC(=O)[C@H]1Cc2cnoc2C[C@]1(C)C(=O)O,4.2% (inactive)

row,SMILES,inhibition
1,O=C(COC(=O)CNC(=O)C1CCCCC1)Nc1cccc(F)c1,-8.5% (inactive)
2,O=C(CN1CCN(c2ccccc2O)CC1)NC(=O)NCc1ccccc1,50.8% (active)
3,C=CCNC(=O)/C=C/c1ccc(C(C)C)cc1,-1.4% (inactive)
4,COc1ccc(N(CCC#N)S(=O)(=O)c2ccc(Cl)cc2)cc1,-0.4% (inactive)
5,Cc1cccc(C)c1-n1nnnc1C(CCc1ccccc1)N1CCN(C/C=C/c2ccccc2)CC1 (configuration not stated),-0.9% (inactive)
6,COc1ccc(C2=NS(=O)(=O)N(C)C(C(=O)N3CCCCC3)=C2)cc1,-0.5% (inactive)
7,COc1ccc(CNC(=O)C(NS(=O)(=O)c2cccc3nsnc23)C(C)C)cc1 (configuration not stated),0.7% (inactive)
8,O=C(CC(c1ccccc1)c1cc(Cl)ccc1O)NCCN1CCOCC1 (configuration not stated),-5.6% (inactive)
9,Cc1cc(Br)ccc1NC(=O)CN(C)C(=O)CN1C(=O)NC2(CCCC2)C1=O,1.3% (inactive)
10,C=CCN(Cc1nc(-c2cc(OC)c3c(c2)OCO3)oc1C)C1CCS(=O)(=O)C1 (configuration not stated),-1.3% (inactive)
11,O=C(O)c1ccc(S(=O)(=O)N2CCC(Cc3ccccc3)CC2)cc1,-1.5% (inactive)
12,CN(C(=O)c1cccc(NC(=O)Cc2cccc([N+](=O)[O-])c2)c1)C1CCCCC1,2.5% (inactive)
13,Cc1c(Br)ccc(NC(=O)COc2ccccc2C(N)=O)c1C,0.9% (inactive)
14,CC(=O)Nc1ccc(NC(=O)c2ccc3c(c2)C(=O)N(c2ccccc2C)C3=O)cc1,0.3% (inactive)
15,COCc1cc(=O)[nH]c(SC)n1,45% (active)
16,Cc1onc(-c2ccccc2Cl)c1C(=O)NCCn1ccc2ccccc21,53.9% (active)
17,O=C(NCC(c1ccco1)N1CCc2ccccc21)c1cccc(F)c1 (configuration not stated),-3.6% (inactive)
18,CCC(=O)Nc1cccc(NC(=O)CSc2nnnn2C2CCCC2)c1,3.1% (inactive)
19,CC(=O)Nc1ccc(S(=O)(=O)NCC(=O)OCC(=O)c2ccc[nH]2)cc1,4.9% (inactive)
